Sampled rows, rich in hits. Any-hit rate of the full collection: about 2.7%.
ATXN viability – Viability Counterscreen for Primary qHTS for Inhibitors of ATXN expression | S2 cells (HEK-293 line with an ATXN2-luciferase reporter) viability, CellTiter-Fluor protease fluorescence, 24 h | Potency, µM (series often up to 56.7 µM), actives largely listed as cytotoxic | 400,000 tested, 0.49% active | AID 651635, 2014; further: nearly all actives have a fitted effect of over 40% in size
ALOX12 inh – Primary qHTS assay for inhibitors of human arachidonate 12S-lipoxygenase (ALOX12): Round 2; Polyunsaturated fatty acid lipoxygenase ALOX12 (Homo sapiens), P18054; purified 12hLO, xylenol orange hydroperoxide absorbance; Potency, µM (series often up to 108 µM), for inactives: top-dose activity change, negative = inhibition, most hits filed as inhibitors; 580,000 tested, 1.1% active; AID 1671190, 2021; further: on the % scale 0 is the no-effect control and ±100 the full control effect
Target sequence (P18054 whole entry, looked up): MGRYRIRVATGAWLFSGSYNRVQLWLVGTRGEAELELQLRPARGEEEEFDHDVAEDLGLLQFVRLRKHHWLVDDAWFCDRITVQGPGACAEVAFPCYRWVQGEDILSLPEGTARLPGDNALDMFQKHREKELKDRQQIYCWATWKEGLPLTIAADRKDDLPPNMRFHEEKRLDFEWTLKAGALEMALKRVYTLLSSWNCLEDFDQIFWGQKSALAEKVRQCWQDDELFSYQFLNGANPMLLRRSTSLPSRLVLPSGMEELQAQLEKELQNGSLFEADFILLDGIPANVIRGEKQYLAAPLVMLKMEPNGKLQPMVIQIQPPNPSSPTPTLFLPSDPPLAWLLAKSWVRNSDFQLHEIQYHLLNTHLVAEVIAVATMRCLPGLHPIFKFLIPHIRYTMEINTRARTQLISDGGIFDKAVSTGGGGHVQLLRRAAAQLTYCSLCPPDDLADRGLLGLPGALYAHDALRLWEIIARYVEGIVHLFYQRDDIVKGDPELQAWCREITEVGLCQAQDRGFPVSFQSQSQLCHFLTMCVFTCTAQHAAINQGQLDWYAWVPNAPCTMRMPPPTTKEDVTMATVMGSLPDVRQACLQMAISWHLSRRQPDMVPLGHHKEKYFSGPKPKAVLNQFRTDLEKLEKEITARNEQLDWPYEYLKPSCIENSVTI
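Purified human 12hLO at 150 nM in 25 mM Hepes, 0.01% Triton X-100, pH 7.0, preincubated 15 min at room temperature with compound. Reaction started with 40 uM arachidonic acid, 30 min at room temperature. Hydroperoxide measured by Fe-xylenol orange, 573/405 nm absorbance ratio.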
HepG2 viability – qHTS for Inhibitors of TGF-b: Cytotox Counterscreen; HepG2 CAGA-GFP viability, ATP luminescence, 18 h; Potency, µM (top dose mostly 46.1 µM), inactives show top-dose activity change, negative = cytotoxicity, most hits filed as cytotoxic; 410,000 tested, 0.76% active; AID 588856, 2011
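CellTiter-Glo luminescence gave cytotoxicity after 18 hours at 37 degrees C. The cells were HepG2 CAGA-GFP in 1% FBS DMEM, stimulated with 500 pg/mL TGF-beta after compound addition. %Activity was normalised to no-cell wells (complete cell-killing) and DMSO (no toxicity), and curves were fitted and classified.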
ATXN2 expr inh – Primary qHTS for Inhibitors of ATXN expression; AID 1745845, 2022; 360,000 tested, 0.72% active; Potency, µM (titrated, usually from 57 µM), inactives show top-dose activity change, negative = inhibition, usual class: inhibitors; HEK-293 ATXN2-luciferase reporter, luminescence, 24 h; further: on the % scale 0 is the no-effect control and ±100 the full control effect; nearly all actives have a fitted effect of over 55% in size
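qHTS (up to 57 uM final) was run with 24 h compound exposure of reporter cells at 37 °C. Each well was multiplexed: SteadyGlo luminescence measured ATXN2-luciferase expression after a fluorogenic Gly-Phe-AFC viability readout (25 uM final).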
TGFb SMAD3 inh – qHTS for Inhibitors of TGF-b; Potency, µM (titrated, usually from 46.1 µM), inactives show top-dose activity, negative = inhibition, actives largely listed as inhibitors; 410,000 tested, 1.2% active; HepG2 CAGA-GFP TGF-b/SMAD3 reporter, GFP fluorescence, 18 h; TGF-beta stimulated, 500 pg/mL final; further: on the % scale 0 is the no-effect control and ±100 the full control effect; nearly all actives have a fitted effect of over 65% in size
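Cell-based qHTS in HEPG2 carrying a CAGA-GFP Smad reporter; compounds added before 500 pg/mL final TGF-beta, 18 h incubation at 37 degrees C, GFP fluorescence quantified per cell by imaging cytometry.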
* hit, by the source's call; i = inactive; ? = inconclusive; . = no result shown; [ ] = remark or other dose. The call rests on the fitted dose curve; in most records, active means well fitted curve in the direction sought with a large enough effect; inconclusive means small, poorly fitted or top-dose-only effect, or another doubt; inactive means no such curve, though single readings can be large; an effect the other way counts as inactive or inconclusive. Potency means the concentration at half of the fitted maximal effect.

SMILES	ATXN viability	ALOX12 inh	HepG2 viability	ATXN2 expr inh	TGFb SMAD3 inh
CC(C)(C)c1ccccc1NC(=S)NC1CCCCC1	i	40µM*	-8%	-7%	-12%
COc1ccc(NC(=O)CCS(=O)(=O)c2nc(-c3ccc4c(c3)OCO4)cc(C(F)(F)F)n2)cc1	.	-24%	11µM*	.	?
COc1ccc(Cl)cc1-c1ccc2c(c1)C(=O)N1C[C@@H](NS(=O)(=O)c3ccc(F)cc3)C[C@H]1C(=O)N2	.	9%	.	.	.
c1ccc(-c2nc(NCc3cccnc3)c3oc4ccccc4c3n2)cc1	i	16µM*	-56%	-3%	?
CCCCn1c(=O)[nH]c(=O)c2c1nc(CCC(=O)OC)n2CC(C)C	.	-24%	.	.	.
CCCn1c(=O)c2sccc2n2c(CCCC(=O)Nc3ccc(Oc4ccc(Cl)cc4)cc3)nnc12	.	-24%	-29%	.	?
CC(C)c1nnc(NC(=O)c2nc(S(=O)(=O)Cc3ccc(F)cc3)ncc2Cl)s1	?	-3%	-71%	-7%	?
CCOc1cc(/C=C/C(=O)c2ccc(Cl)c(Cl)c2)ccc1O	.	6.3µM*	.	.	.
CNC(=O)c1ccc(CN(C)C(=O)/C=C/c2ccc(S(=O)(=O)N3CCCCCC3)cc2)cc1	i	-13%	7.1µM*	.	-25%
CCOc1nc2ccccc2nc1N1CCC(C(=O)NCc2ccccc2Cl)CC1	.	9%	.	.	.
O=C(CCc1cn(Cc2ccccc2Cl)c2ccccc12)NC1CCCCC1	.	-15%	-31%	.	?
Cc1ccc(S(=O)(=O)N2CCN(CCNC(=O)c3ccc(C(F)(F)F)cc3)CC2)cc1	.	16µM*	.	.	.
O=C(Nc1ccccc1)c1ccc(Br)c(S(=O)(=O)N2CCCCC2)c1	.	-13%	-47%	.	6.3µM*
OC(CNCCNc1ncccc1C(F)(F)F)Cn1ccc2ccccc21 (configuration not stated)	i	-17%	16µM*	.	?
COc1cc(OC)cc(OC(C)C(=O)Nc2ccc(F)cc2)c1 (configuration not stated)	.	-17%	.	.	.
Cc1ccncc1-c1c(C)nn2c1N(Cc1cccc(O)c1)CCC2	.	32µM*	.	.	.
COc1cccc(C(=O)NC(=S)Nc2ccc(Cl)c(C(=O)O)c2)c1	i	?	4%	4%	-6%
Cc1cc(SCC(=O)N/N=C/c2ccc(O)cc2O)c(C)cc1Br	i	?	-21%	18µM*	0%
Cc1cccc(C(=O)N2CCC(=O)N([C@H](COCc3cccc(C(F)(F)F)c3)Cc3ccccc3)CC2)c1	32µM*	?	.	?	.
O=C(Nc1ccc(S(=O)(=O)N2CCOCC2)cc1)c1ccc(Cl)cc1Cl	i	0%	-6%	.	-10%
c1ccc2nc(-c3ccc(N4CCOCC4)cc3)ccc2c1	i	0%	-20%	3.5µM*	?
Nc1nc(-c2ccc(Br)cc2)cs1	i	45µM*	-8%	40%	-8%
O=C(c1nc(-c2cccc3[nH]ccc23)no1)N1CCCC1	.	5%	.	.	.
S=C(NCCCc1cnc[nH]1)NCCCN(Cc1ccccc1)c1ccc(Br)cn1	i	?	-57%	0%	?
CCCC(C)C(O)CC (configuration not stated)	.	10%[176 µM]	.	.	.
SMILES	ATXN viability	ALOX12 inh	HepG2 viability	ATXN2 expr inh	TGFb SMAD3 inh
CCn1c(=O)c(=O)n(CC(=O)NCCN2CCN(c3cccc(Cl)c3)CC2)c2ccccc21	.	5%	.	.	.
COC(=O)C1=C(C)N(C)C(C)=C(C(=O)OC)C1c1ccc(C)s1	.	-9%	.	.	.
Cc1ccc(S(=O)(=O)N2[C@@H](c3ccc(Cl)c(Cl)c3)C(C(=O)O)=C[C@H]2CC2CCCC2)cc1	i	28µM*	-8%	-3%	-20%
CC(C)C(=O)NC(Nc1ccccc1F)C(Cl)(Cl)Cl (configuration not stated)	i	18%	-14%	3%	2%
COc1ccccc1C(C[N+](=O)[O-])c1c(N)n(C)c(=O)n(C)c1=O (configuration not stated)	.	?	10µM*	.	7.1µM*
Cc1ccc(CNC(=O)c2cc(=O)c3cc(Cl)ccc3o2)cc1	.	1%	.	.	.
CC(=O)NC(c1cccs1)c1cc([N+](=O)[O-])c2cccnc2c1O (configuration not stated)	?	?	-10%	13µM*	?
CCONC(=O)C(NC(=O)c1ccc(Cl)cc1)C(C)CC (configuration not stated)	.	2%	.	.	.
O=C(NCc1ccco1)c1sc(=S)n2c1[nH]c(=O)c1ccccc12	?	16µM*	-26%	?	?
C=CC[n+]1c(/C=C2\C=Cc3cc(C)ccc3N2CC)ccc2ccccc21	7.9µM*	0%	14µM*	.	4µM*
Fc1cccc(-c2nn[nH]n2)c1	i	25µM*	7%	7%	?
CC(C)Cc1nc(N2CCOCC2)c(C#N)c2c1CCCC2	.	-13%	.	.	.
Cc1nnc(N/N=C/c2cc(C)n(-c3ccc(F)cc3)c2C)n1N	i	-5%	-104%	1%	14µM*
Cc1ccc(NCc2ccc(O)c3ncccc23)cc1C	i	?	-4%	-12%	?
CC1CN(Cc2c(O)ccc3c2oc(=O)c2ccccc23)CC(C)O1 (configuration not stated)	?	5.6µM*	4%	.	-8%

Assay outcomes (PubChem BioAssay)
